Compounds with a hit are over-represented: about 21% of the library has one in this group of screens.
DT40 TDP1 no CPT: qHTS for Inhibitors of human tyrosyl-DNA phosphodiesterase 1 (TDP1): qHTS in cells in absence of CPT | DT40 Tdp1-/- hTDP1 cells, no CPT, ATP luminescence, 48 h | hit rate 15% among 420,000 | Potency, µM (top dose mostly 46.2 µM), for the others: top-dose activity change, negative = growth inhibition, usual class: inhibitors; note: potency is the fitted concentration of half-maximal effect; nearly all actives have a fitted effect of over 55% in size
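Seeded 400 DT40-hTDP1 cells/well (vehicle DMSO, no 20 nM CPT); pinned compounds; ≥48 hr at 37 °C; CellTiter-Glo luminescence as viability measure.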
IL1B secr inh: qHTS for Inhibitors of Inflammasome Signaling: IL-1-beta AlphaLISA Primary Screen | THP-1 LPS/ATP IL-1B secretion, AlphaLISA, 16 h; active compounds read low | activity change, % at 57.5 µM | AID 743279, 2014 | hit rate 4.7% among 360,000; in the data active = activity change below about -50%; inconclusive = mostly about -30% to -49%
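Secreted IL-1B measured by AlphaLISA bead assay after 16 h compound exposure of THP-1 cells; compounds (final up to 57.5 uM) added 1 h before LPS (250 ng/mL) and ATP (1.25 mM) stimulation; lower signal means less secretion.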
DT40 TDP1 CPT: qHTS for Inhibitors of human tyrosyl-DNA phosphodiesterase 1 (TDP1): qHTS in cells in presence of CPT | Potency, µM (top dose mostly 46.2 µM), for inactives: at the highest dose activity change, negative = growth inhibition, actives largely listed as inhibitors | hit rate 12% among 420,000 | chicken DT40 Tdp1-/-;hTDP1 cells + 20 nM CPT, ATP luminescence, 48 h; note: potency is the fitted concentration of half-maximal effect; nearly all actives have a fitted effect of over 55% in size
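Cell growth measured by CellTiter-Glo luminescence after a minimum 48 h, 37 C compound exposure with 20 nM CPT in Tdp1-knockout DT40 cells stably expressing hTDP1, seeded 400/well; qHTS titration format.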
Gal4-VP16 FLuc: VP16 counterscreen qHTS for inhibitors of ROR gamma transcriptional activity | Drosophila S2 Gal4-VP16 UAS-luciferase, luminescence, 20 h | Potency, µM (highest dose often 53.6 µM), for the others: at the top dose activity, negative = inhibition, hits mostly inhibitors | hit rate 3.5% among 310,000 | AID 2546, 2010;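 note: Gal4-VP16 expression switched on by copper sulfate through the metallothionein promoter; potency is the fitted concentration of half-maximal effect; nearly all actives have a fitted effect of over 50% in size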
RORg inh: qHTS for inhibitors of ROR gamma transcriptional activity. Potency, µM (highest dose often 53.6 µM), for inactives: top-dose activity change, negative = inhibition, usual class: inhibitors. Nuclear receptor ROR-gamma (Mus musculus), P51450. hit rate 5.4% among 310,000. Drosophila S2 Gal4-RORgamma UAS-luciferase reporter, 20 h; note: potency is the fitted concentration of half-maximal effect; nearly all actives have a fitted effect of over 60% in size
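Schneider cells (Drosophila), stable Gal4 DBD–ROR gamma + UAS-luc; 1 hr cmpd preincubation; Cu2+ induction 700 uM final; 20 hr ambient; luminescence.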
ELG1 DNA repair: qHTS screen for small molecules that inhibit ELG1-dependent DNA repair in human embryonic kidney (HEK293T) cells expressing luciferase-tagged ELG1; HEK293T ELG1-luciferase reporter, luminescence, 16 h; DNA damage induced by 5-fluorouridine; hit rate 2.3% among 330,000; Potency, µM (highest dose often 46.1 µM), without a hit: at the top dose activity change, negative = inhibition, actives largely listed as inhibitors; note: potency is the fitted concentration of half-maximal effect; nearly all actives have a fitted effect of over 55% in size
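HEK293T cells expressing luciferase-tagged ELG1 (2,000/well) received 5-Fluorouridine plus compound or DMSO for 16 hr at 37 °C. Luciferase was read by ONE-Glo luminescence after 30 min at room temperature.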
ELG1 FLuc counter: qHTS screen for small molecules that inhibit ELG1-dependent DNA repair: Hit Confirmation in Cell-Based Luciferin Assay. Potency, µM (highest dose often 46.1 µM), for the others: at the highest dose activity change, negative = inhibition, usual class: inhibitors. cell-free firefly luciferase luminescence counter-screen, ViewLux. AID 624247, 2012. hit rate 3% among 350. shares compounds with ELG1 DNA repair; note: potency is the fitted concentration of half-maximal effect
ELG1 Luc conf: HTS assay for small molecules that inhibit ELG1-dependent DNA repair in human embryonic kidney (HEK293T) cells expressing luciferase-tagged ELG1: Hit Confirmation. HEK293T ELG1-luciferase levels, luminescence; cells co-treated with 5-fluorouridine. hit rate 68% among 670. AID 624248, 2012. shares compounds with ELG1 DNA repair. Potency, µM (highest dose often 46.1 µM), for the others: at the top dose activity change, negative = inhibition, most hits filed as inhibitors; note: potency is the fitted concentration of half-maximal effect; nearly all actives have a fitted effect of over 55% in size
Target sequence (Q96QE3 whole entry, looked up): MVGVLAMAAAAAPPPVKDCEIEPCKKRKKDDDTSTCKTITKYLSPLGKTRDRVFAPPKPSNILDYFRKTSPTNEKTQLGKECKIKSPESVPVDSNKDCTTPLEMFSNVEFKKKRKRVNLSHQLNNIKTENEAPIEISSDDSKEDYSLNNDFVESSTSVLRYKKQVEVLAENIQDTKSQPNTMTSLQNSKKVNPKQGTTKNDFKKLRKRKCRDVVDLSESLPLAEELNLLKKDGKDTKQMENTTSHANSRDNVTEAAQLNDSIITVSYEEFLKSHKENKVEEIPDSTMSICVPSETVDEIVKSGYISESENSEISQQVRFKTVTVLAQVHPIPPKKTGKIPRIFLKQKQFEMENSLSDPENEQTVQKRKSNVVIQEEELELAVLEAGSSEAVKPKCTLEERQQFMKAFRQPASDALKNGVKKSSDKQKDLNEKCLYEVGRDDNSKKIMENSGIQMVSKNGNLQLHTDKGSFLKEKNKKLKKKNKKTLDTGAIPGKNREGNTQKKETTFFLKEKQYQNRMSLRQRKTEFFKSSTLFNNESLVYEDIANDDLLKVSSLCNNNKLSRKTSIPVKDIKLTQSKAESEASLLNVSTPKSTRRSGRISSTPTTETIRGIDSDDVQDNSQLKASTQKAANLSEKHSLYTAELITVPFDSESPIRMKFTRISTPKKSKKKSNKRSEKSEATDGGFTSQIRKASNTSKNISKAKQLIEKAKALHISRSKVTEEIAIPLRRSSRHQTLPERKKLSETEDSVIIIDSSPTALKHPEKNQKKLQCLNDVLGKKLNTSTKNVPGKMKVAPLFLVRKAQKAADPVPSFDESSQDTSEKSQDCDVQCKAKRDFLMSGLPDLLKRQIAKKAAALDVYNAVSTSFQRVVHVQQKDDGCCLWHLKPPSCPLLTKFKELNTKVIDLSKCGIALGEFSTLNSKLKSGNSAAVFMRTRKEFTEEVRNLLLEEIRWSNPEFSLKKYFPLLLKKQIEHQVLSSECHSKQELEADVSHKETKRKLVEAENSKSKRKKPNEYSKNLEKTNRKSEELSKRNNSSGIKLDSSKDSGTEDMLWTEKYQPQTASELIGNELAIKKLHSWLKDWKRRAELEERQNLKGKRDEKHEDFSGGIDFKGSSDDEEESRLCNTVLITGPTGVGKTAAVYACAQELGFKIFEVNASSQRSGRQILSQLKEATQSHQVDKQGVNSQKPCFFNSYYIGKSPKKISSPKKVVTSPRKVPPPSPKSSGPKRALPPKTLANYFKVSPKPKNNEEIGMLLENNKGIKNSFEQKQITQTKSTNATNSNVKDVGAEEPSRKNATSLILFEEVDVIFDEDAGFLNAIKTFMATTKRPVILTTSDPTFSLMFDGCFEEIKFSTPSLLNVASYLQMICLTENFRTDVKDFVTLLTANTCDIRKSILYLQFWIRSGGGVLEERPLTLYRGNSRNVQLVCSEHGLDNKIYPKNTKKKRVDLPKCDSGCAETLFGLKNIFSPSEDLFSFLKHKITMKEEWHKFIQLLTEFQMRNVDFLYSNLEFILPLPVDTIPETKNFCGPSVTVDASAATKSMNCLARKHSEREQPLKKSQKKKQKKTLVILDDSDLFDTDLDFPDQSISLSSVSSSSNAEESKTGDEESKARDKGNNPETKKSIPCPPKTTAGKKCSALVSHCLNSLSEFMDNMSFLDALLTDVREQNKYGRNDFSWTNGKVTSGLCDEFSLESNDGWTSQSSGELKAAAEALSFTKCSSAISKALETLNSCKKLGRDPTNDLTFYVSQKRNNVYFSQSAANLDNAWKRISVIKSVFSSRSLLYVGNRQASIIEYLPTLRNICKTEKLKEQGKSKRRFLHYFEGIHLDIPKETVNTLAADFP
ELG1-Luc MMS: inhibits ELG1-dependent repair under MMS stimulation in HEK293T cells | AID 624249 | shares compounds with ELG1 DNA repair | hit rate 53% among 670 | HEK293T luciferase-tagged ELG1 level, MMS stimulated | Potency, µM (highest dose often 46.1 µM), without a hit: at the highest dose activity change, negative = inhibition, actives largely listed as inhibitors; note: potency is the fitted concentration of half-maximal effect; nearly all actives have a fitted effect of over 60% in size
ELG1 5-FU: qHTS screen for small molecules that inhibit ELG1-dependent DNA repair: Hit Confirmation with 5FU Viability | shares compounds with ELG1 DNA repair | cell viability with 5-FU, ELG1-dependent repair | 670 tested, under 10 active | AID 624250, 2012 | Potency, µM (doses to about 46.1 µM), for the others: top-dose activity change, negative = viability loss, most hits filed as cytotoxic;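 note: ELG1-luc HEK293T cells cotreated with 5-fluorouridine at 10 µM final; potency is the fitted concentration of half-maximal effect; viability measured 16 h after compound addition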
ELG1 MMS cell: qHTS screen for small molecules that inhibit ELG1-dependent DNA repair: Hit Confirmation with MMS Viability | shares compounds with ELG1 DNA repair | Cell viability with MMS, ELG1-dependent DNA repair | Potency, µM (titrated, usually from 46.1 µM), inactives show at the top dose activity change, negative = viability loss, most hits filed as cytotoxic | hit rate 33% among 670 | AID 624251, 2012;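 note: ELG1-luc HEK293T cells co-treated with 10 µM MMS; potency is the fitted concentration of half-maximal effect; viability read 16 h after compound addition; nearly all actives have a fitted effect of over 60% in size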
Cell viab unstim: qHTS screen for small molecules that inhibit ELG1-dependent DNA repair: Hit Confirmation with Unstimulated Viability Assay; shares compounds with ELG1 DNA repair; cell viability counter-screen, unstimulated, luminescence; Potency, µM (series often up to 45.9 µM), for inactives: at the top dose activity change, negative = loss of viability, usual class: cytotoxic; hit rate 8% among 900; AID 624252, 2012;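 note: potency is the fitted concentration of half-maximal effect; compound exposure lasted 16 hours before reading; nearly all actives have a fitted effect of over 55% in size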
FLuc biochem: qHTS screen for small molecules that inhibit ELG1-dependent DNA repair: Hit Confirmation in Biochemical Luciferin Assay; shares compounds with ELG1 DNA repair; purified firefly luciferase, luminescence counter-screen; Potency, µM (highest dose often 57.5 µM), for inactives: at the top dose activity, negative = inhibition, most hits filed as inhibitors; hit rate 10% among 350; note: potency is the fitted concentration of half-maximal effect
Active calls of the source: *; ? = inconclusive; . = no result given; [ ] = remark or other dose. Unless noted, calls come from the whole dose curve; as a rule, active = well fitted curve in the direction sought with a large enough effect; inconclusive = small, poorly fitted or top-dose-only effect, or another doubt; inactive = no such curve, though single readings can be large; an effect the other way counts as inactive or inconclusive. % is set by controls: 0 for no effect and ±100 for the full control effect.

SMILES	DT40 TDP1 no CPT	IL1B secr inh	DT40 TDP1 CPT	Gal4-VP16 FLuc	RORg inh	ELG1 DNA repair	ELG1 FLuc counter	ELG1 Luc conf	ELG1-Luc MMS	ELG1 5-FU	ELG1 MMS cell	Cell viab unstim	FLuc biochem
CN[C@@H]1C[C@@]2(C)O[C@@H]([C@@H]1OC)n1c3ccccc3c3c4c(c5c6ccccc6n2c5c31)C(=O)NC4	.	.	.	.	.	.	0.706µM*	0.5µM*	0.315µM*	11.2µM*	0.997µM*	5µM*	0.7%
COC(=O)[C@@]1(Sc2ccc(C)cc2)CC(=O)N(P(=O)(OC)OC)[C@@H]1c1ccccc1	?	-4.5	?	.	.	.	.	.	.	.	.	.	.
Cc1ccc(C)c(-c2nnc(NC(=O)C3=COCCO3)o2)c1	?	-4.0	-12.9%	.	.	?	.	.	.	.	.	.	.
CC(=O)OC[C@]12CCC(C)=C[C@H]1O[C@@H]1[C@H](O)[C@@H](OC(C)=O)[C@@]2(C)[C@]12CO2	0.0164µM*	-105.7*	0.0206µM*	0.0016µM*	0.0316µM*	0.0183µM*	?	0.0281µM*	0.0177µM*	-0.2%	0.0445µM*	?	-5.2%
CC[C@@H]1/C=C/C=C/C[C@H](C)[C@@H](O)[C@](C)(O)C(=O)[C@H](C)[C@@H](O)[C@H](C)C(=O)[C@H](C)[C@@H](O)[C@H](C)/C=C/C(=O)O[C@H]2[C@@H](C)[C@@H](CC1)O[C@@]1(CC[C@@H](C)[C@@H](C[C@H](C)O)O1)[C@@H]2C	.	.	.	.	.	.	?	7.06µM*	0.0112µM*	?	0.0112µM*	0.0281µM*	-1.8%
COc1ccc(C(Nc2ccccc2)P(=O)(Oc2ccccc2)Oc2ccccc2)cc1 (stereo unspecified)	?	-3.9	-4.3%	?	29.6%	?	21.5%	7.06µM*	?	?	?	?	0.5%
CC12CCC(=O)CC1CCC1C2C(=O)CC2(C)C1CCC2(C)O (stereo unspecified)	3.6%	-8.6	0.2%	.	.	.	.	.	.	.	.	.	.
Cc1c(C(=O)N2CCC(Cc3ccccc3)CC2)sc2ncnc(N3CCC(C)CC3)c12	?	-1.8	20.6µM*	-3.4%	17.0%	0.1%	2.2%	15.8µM*	?	9.7%	-12.1%	-3.5%	2.1%
COC(=O)CN1C(=O)CN=C(c2ccccc2Cl)c2cc(Br)ccc21	?	21.1	-9.4%	0.0%	26.4%	-9.9%	.	.	.	.	.	.	.
CCCCCC1C(=O)O[C@H](C)[C@@H](NC(=O)c2cccc(NC=O)c2O)C(=O)OC(C)C1OC(=O)CC(C)C (stereo partly specified)	0.0461µM*	.	0.0461µM*	11.2µM*	0.005µM*	.	4.0%	34.8%	0.0141µM*	-21.5%	0.0141µM*	?	0.2%
Cc1ccccc1NC(=O)Cc1nc(COC(=O)c2cc([N+](=O)[O-])ccc2N)cs1	?	-4.4	-1.7%	-4.2%	10.2%	-17.8%	.	.	.	.	.	.	.
CCC(C)C(NC(=O)CCCNC(=O)CCC(=O)OC1O[C@H]2OC3(C)CC[C@H]4[C@H](C)CCC(C1C)C24OO3)C(=O)O (stereo partly specified)	.	.	.	1.8%	-4.6%	0.58µM*	-12.2%	?	?	-5.8%	-3.7%	?	-2.6%
CC1(C)Cc2c(c(N3CCOCC3)nc3sc4c(NCc5ccccc5)nnnc4c23)CS1	23.1µM*	-21.0	16.4µM*	-29.5%	4.3%	13µM*	4.0%	2.5µM*	15.0%	?	-1.6%	-12.7%	-14.2%
CC(C)(C)OC(=O)NCc1ccc(CNC(=O)c2nc[nH]c2C(=O)NCc2ccc(CNC(=O)OC(C)(C)C)cc2)cc1	20.6µM*	5.9	14.6µM*	.	.	2.91µM*	.	4.99µM*	?	6.9%	9.2%	?	.
O=C(NCc1ccc(C(=O)N2CCC3(CC2)OCCO3)cc1)c1ccc2c(c1)OCO2	-23.7%	5.5	-15.2%	-8.9%	10.0%	-4.6%	.	.	.	.	.	.	.
CN=C=O	.	.	.	-4.3%	7.1%	.	.	.	.	.	.	.	.
CCc1nc2ccc(C(=O)N3CCN(C(=O)c4ccco4)CC3)cn2c1N(C)Cc1ccc(OC)cc1	?	28.7	?	.	.	.	.	.	.	.	.	.	.

Screening results as filed in PubChem.
